From PubChem BioAssay (NCI)
About 79,000 compounds went through this panel and 15% of them were active in at least one assay; those are over-represented in the sample as a whole. The source made the active and inactive calls. No stated cut-off is given here; in the data, active means growth inhibition above about 70%; inactive means the rest.

What was measured:
[1] = NCI Yeast Anticancer Drug Screen. Data for the rad50 strain (AID 155);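 further: 0% = growth of vehicle-only cultures of the same strain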; conditions: S. cerevisiae rad50 strain growth inhibition, stronger effect = higher value
Method in brief: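 Vehicle-treated cultures provide the reference for the growth inhibition reported for compound-exposed, repair-deficient yeast.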

[2] = NCI Yeast Anticancer Drug Screen. Data for the mec2-1 strain (AID 157); conditions: S. cerevisiae mec2-1 strain, stronger effect = higher value
Method in brief: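 Yeast mec2-1 mutant treated with compound. Readout: growth inhibition vs vehicle controls.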

[3] = NCI Yeast Anticancer Drug Screen. Data for the sgs1 mgt1 strain (AID 161);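 further: 0% = growth of cultures given vehicle only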; conditions: S. cerevisiae sgs1 mgt1 strain, stronger effect = higher value
Method in brief: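 Inhibition of yeast growth, normalised to vehicle-treated controls, is reported for a strain bearing genetic alterations in DNA damage repair.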

[4] = NCI Yeast Anticancer Drug Screen. Data for the cln2 rad14 strain (AID 165);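 further: 0% = growth equal to vehicle treated cultures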; conditions: S. cerevisiae cln2 rad14 strain, stronger effect = higher value
Method in brief: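 cln2 rad14 yeast strain; compound exposure; growth inhibition read vs vehicle controls.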

[5] = NCI Yeast Anticancer Drug Screen. Data for the bub3 strain (AID 167); conditions: S. cerevisiae bub3 mutant strain, stronger effect = higher value
Method in brief: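 Mutant yeast screening strain plus compound; vehicle-treated cultures serve as the 0% inhibition reference.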

[6] = NCI Yeast Anticancer Drug Screen. Data for the mlh1 rad18 strain (AID 175); conditions: S. cerevisiae mlh1 rad18 strain growth inhibition, stronger effect = higher value
Method in brief: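 Yeast w/ defined DNA-repair lesions; compound exposure; growth vs vehicle controls → % inhibition.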

[7] = at 5.0 µM (retest, dose inferred, filed as 0.5)
[8] = at 50.0 µM (retest, dose inferred, filed as 5.0)

Measured: growth inhibition

CC(C)(C)OOC(=O)/C=C\C(=O)OOC(C)(C)C
active: [4]; at 50.0 µM 75.3%
inactive: [1]; [7] 1% | [1]; [8] -1% | [1]; at 50.0 µM 5.05% | [2]; [7] -2% | [2]; [8] -1% | [2]; at 50.0 µM -15.1% | [3]; [7] 0% | [3]; [8] 0% | [3]; at 50.0 µM 8.55% | [4]; [7] 1% | [4]; [8] -8% | [5]; [7] 2% | [5]; [8] 0% | [5]; at 50.0 µM 9.7% | [6]; [7] 1% | [6]; [8] 0% | [6]; at 50.0 µM -12.7%

Cc1sc(Cc2ccccc2)nc1-c1ccc(N=Cc2ccc(N(CCCl)CCCl)cc2)cc1
active: [1]; [8] 95% | [1]; at 50.0 µM 96.2% | [2]; [8] 98% | [2]; at 50.0 µM 93.8% | [3]; [8] 98% | [3]; at 50.0 µM 96% | [4]; [8] 90% | [4]; at 50.0 µM 93.6% | [5]; [8] 96% | [5]; at 50.0 µM 89% | [6]; [8] 97% | [6]; at 50.0 µM 96.2%
inactive: [1]; [7] 20% | [2]; [7] 2% | [3]; [7] -108% | [4]; [7] -1% | [5]; [7] 2% | [6]; [7] 58%

CC[C@@H]1C(=O)OC[C@@H]1Cc1cncn1C
inactive: [1]; [7] -3% | [1]; [8] -8% | [1]; at 50.0 µM -4.1% | [2]; [7] 18% | [2]; [8] -4% | [2]; at 50.0 µM -35.8% | [3]; [7] 7% | [3]; [8] -18% | [3]; at 50.0 µM -20.9% | [4]; [7] -27% | [4]; [8] -90% | [4]; at 50.0 µM 26% | [5]; [7] -11% | [5]; [8] -4% | [5]; at 50.0 µM -19.1% | [6]; [7] -7% | [6]; [8] -1% | [6]; at 50.0 µM -9.2%

O=C(NCC1(O)N=C(c2ccc(F)cc2)c2ccsc2-n2cccc21)c1ccc(Cl)cc1Cl (stereo not given)
active: [1]; at 50.0 µM 96.7% | [2]; at 50.0 µM 95.5% | [3]; at 50.0 µM 97.2% | [4]; [8] 79% | [4]; at 50.0 µM 93.8% | [5]; at 50.0 µM 94.5% | [6]; [8] 77% | [6]; at 50.0 µM 94.9%
inactive: [1]; [7] 6% | [1]; [8] 63% | [2]; [7] -2% | [2]; [8] 44% | [3]; [7] -8% | [3]; [8] 63% | [4]; [7] 2% | [5]; [7] 9% | [5]; [8] 66% | [6]; [7] 6%

COC([CH2][Hg])CN1C(=O)c2cc(C)c(C)cc2C1=O (stereo not given)
active: [1]; [7] 99% | [1]; [8] 99% | [1]; at 50.0 µM 99.3% | [2]; [7] 100% | [2]; [8] 100% | [2]; at 50.0 µM 99.7% | [3]; [7] 100% | [3]; [8] 100% | [3]; at 50.0 µM 99.6% | [4]; [7] 99% | [4]; [8] 99% | [4]; at 50.0 µM 98.3% | [5]; [7] 99% | [5]; [8] 99% | [5]; at 50.0 µM 98.7% | [6]; [7] 99% | [6]; [8] 99% | [6]; at 50.0 µM 99.3%

CCOC(=O)NP(=O)(NNc1ccccc1)NNc1ccccc1
active: [1]; [7] 79% | [1]; [8] 98% | [1]; at 50.0 µM 100% | [2]; [7] 82% | [2]; [8] 96% | [2]; at 50.0 µM 98.8% | [3]; [7] 92% | [3]; [8] 98% | [3]; at 50.0 µM 98.8% | [4]; [7] 84% | [4]; [8] 99% | [4]; at 50.0 µM 98.2% | [5]; [7] 93% | [5]; [8] 98% | [5]; at 50.0 µM 98.8% | [6]; [7] 92% | [6]; [8] 98% | [6]; at 50.0 µM 98.2%

CC(=O)c1cc2c(cc1O)C(C)(C)CCC2(C)C
inactive: [1]; [7] 3% | [1]; [8] 3% | [2]; [7] 1% | [2]; [8] 0% | [3]; [7] 2% | [3]; [8] 1% | [3]; at 50.0 µM 47.7% | [4]; [7] 0% | [4]; [8] 0% | [5]; [7] 3% | [5]; [8] 7% | [6]; [7] -2% | [6]; [8] -5%
active: [1]; at 50.0 µM 97.8% | [2]; at 50.0 µM 98.7% | [4]; at 50.0 µM 95.6% | [5]; at 50.0 µM 95% | [6]; at 50.0 µM 98.8%

O=C(CBr)Nc1ccccc1
inactive: [1]; [7] 40% | [2]; [7] 22% | [3]; [7] 36% | [4]; [7] 25% | [6]; [7] 48%
active: [1]; [8] 99% | [1]; at 50.0 µM 97% | [2]; [8] 99% | [2]; at 50.0 µM 98.9% | [3]; [8] 99% | [3]; at 50.0 µM 98.4% | [4]; [8] 99% | [4]; at 50.0 µM 97.3% | [5]; [7] 74% | [5]; [8] 99% | [5]; at 50.0 µM 97.1% | [6]; [8] 100% | [6]; at 50.0 µM 97.8%

ClCCN(CCCl)c1ccc(C2N(Cc3ccc(Cl)cc3)CCN2Cc2ccc(Cl)cc2)cc1
inactive: [1]; [7] 25% | [2]; [7] 44% | [2]; at 50.0 µM 60.5% | [3]; [7] 53% | [4]; [7] 13% | [4]; at 50.0 µM 46.9% | [5]; [7] 22% | [5]; at 50.0 µM 48%
active: [1]; [8] 86% | [1]; at 50.0 µM 79.4% | [2]; [8] 85% | [3]; [8] 94% | [3]; at 50.0 µM 80.9% | [4]; [8] 85% | [5]; [8] 71% | [6]; [7] 76% | [6]; [8] 97% | [6]; at 50.0 µM 79.5%

CCOc1c(Br)cc(/C=C(\C)[N+](=O)[O-])cc1OC
inactive: [1]; [7] 2% | [1]; [8] 7% | [1]; at 50.0 µM 61.9% | [2]; [7] -1% | [2]; [8] 9% | [3]; [7] 6% | [3]; [8] 9% | [4]; [7] -1% | [4]; [8] -3% | [5]; [7] -4% | [5]; [8] 2% | [6]; [7] -5% | [6]; [8] 4%
active: [2]; at 50.0 µM 78.5% | [3]; at 50.0 µM 87.3% | [4]; at 50.0 µM 93.4% | [5]; at 50.0 µM 72.5% | [6]; at 50.0 µM 79.7%
